The values that follow come from ChEMBL document CHEMBL1157539, “Thousands of chemical starting points for antimalarial lead identification” (Nature, 2010).

The subject of one experiment is Plasmodium falciparum. Kind of experiment: GSK_TCMDC: Inhibition of Plasmodium falciparum 3D7 in whole red blood cells, using parasite LDH activity as an index of growth. Test compounds present at 2uM. The format is functional.
With `COc1ccc(NC(=O)Nc2nc3ccccc3s2)cc1N1CCN(C)CC1`, the Inhibition (usually how much of the control response was suppressed) stood at 95%.
On the same count and under the same terms, the figure for `CCOc1c(CNCCCNc2nc3ccccc3[nH]2)cc(I)cc1OC.Cl` is 100%.
On the same count and under the same terms, the figure for `Oc1ccc2ncnc(Nc3ccc(OCc4cccc(F)c4)c(Cl)c3)c2c1` is 100%; for `CC(C)COc1ccc(Cl)cc1Cc1ccc(-c2nc3ccc(Br)cc3[nH]2)o1.Cl` it is 80%; for `COc1cc(C(=O)N2CCOC(CCN3CCC4c5ccccc5CC43)(c3ccc(Cl)c(Cl)c3)C2)cc(OC)c1OC` (stereo not given) it is 88%.
`CCOc1ccccc1CNc1nccc(NCCc2cn(C)c3ccccc23)n1` displayed an Inhibition of 98%.
On the same count and under the same terms, the figure for `CCCn1cnc2cc(C(=O)Nc3ccc(-c4cccc(CN(C)C)c4)cc3)ccc2c1=O` is 95%; for `N#Cc1ccc(N/C(=N\c2ccccc2Cl)NC2CCN(Cc3ccccc3)CC2)c(O)c1` it is 100%.
Same read-out and setting: the figure for `COC(=O)c1cccc(CNCc2cccc(-c3ccc(-c4nc5ccccc5[nH]4)cc3)c2)c1.O=C(O)C(F)(F)F` is 99%; for `CN(C)CCCn1c(N)c(-c2nc3ccccc3[nH]2)c2nc(C#N)c(C#N)nc21` it is 100%; for `COc1ccccc1C1CCN(C2CCC(NC(=O)c3cc4ccccc4[nH]3)CC2)CC1` (stereo not given) it is 88%.
Still for that read-out and setting: the result for `CC(=O)c1nccc(C)c1N` reads 92%; that for `CCn1c(-c2nonc2N)nc2c(-c3cccc(NC(=O)Nc4cccc(OC)c4)c3)ncc(OCCCN)c21.O=C(O)C(F)(F)F`, 92%.
`Cc1cc(NC(=O)Nc2ccc(Oc3ccccc3)cc2)c2ccccc2n1` displayed an Inhibition of 91%.
Still for that read-out and setting: the figure for `CCOC(=O)CNC(=O)N(CCN(Cc1ccccc1)C(=O)NCC(=O)OCC)Cc1ccccc1` is 98%; for `O=[N+]([O-])c1ccc(C2=NN(S(=O)(=O)c3c(Cl)cc(Cl)cc3Cl)CCCC2)cc1` it is 99%.
The same measure, in the same setting: the figure for `Cc1cccc2nc(-c3ccc(-c4ccc(CNCCCN5CCCC5=O)cc4)cc3)[nH]c12.O=C(O)C(F)(F)F` is 100%; for `O=C(Nc1cccc(F)c1)NC1CCN(CCCCCNC(=O)C2CC2c2ccc(Cl)c(Cl)c2)CC1` (stereo not given) it is 100%.
Still for that read-out and setting: the result for `C=CCN1C(=O)c2[nH]nc(-c3cc(C)c(C)cc3O)c2C1c1cccc(Br)c1` (stereo not given) reads 90%.
In turn, `COc1cccc(Nc2nccc(NCC(O)c3ccc(C(F)(F)F)cc3)n2)c1` (stereo not given) gave an Inhibition of 99%.
`Cl.N#Cc1ccc2c(c1)CCN(CCC1CCC(NC(=O)c3ccc(-c4ccccn4)s3)CC1)CC2` (stereo not given) registered an Inhibition of 92%.
As to `CCCC(CNCc1cccc(OC(F)(F)F)c1)CNc1cc(=O)c2ccccc2[nH]1` (stereo not given), the Inhibition worked out at 100%.
The compound `Cn1nccc1C(=O)NCCNCc1ccc(-c2cccc(-c3nc4cc(F)ccc4[nH]3)c2)cc1.O=C(O)C(F)(F)F` showed an Inhibition of 100%.
The same measure, in the same setting: the result for `Cc1cc(NCCc2ccccc2)nc(NC(=N)Nc2cccc(F)c2)n1` reads 91%.
Same read-out and setting: the figure for `COc1ccc(NC(=O)[C@H](C)Nc2cc(C)nc(NCC3CCCCC3)n2)cc1.O=C(O)C(F)(F)F` is 92%; for `CCCN(CCC)C(=O)c1cc(C(=O)N[C@@H](Cc2ccccc2)[C@H](O)CNCc2cccc(OC)c2)cc(N2CCCCS2(=O)=O)c1` it is 97%.
The same measure, in the same setting: the figure for `N=C(Nc1cccc(Cc2ccccc2)n1)Nc1ncccn1` is 90%; for `COc1ccc2nccc([C@@H](O)CN3CCC(NCc4cc5c(Cl)cccc5[nH]4)CC3)c2c1.O=C(O)C(=O)O` it is 100%; for `Cl.OCCNc1nc(Nc2ccccc2)nc2ccccc12` it is 93%.
In turn, `CCCNCc1ccc(-c2ccc(CN(Cc3ccc4c(c3)OCO4)C(=O)Cc3cccnc3)cc2)nc1.O=C(O)C(F)(F)F` registered an Inhibition of 94%.
On the same count and under the same terms, the result for `COc1cccc(-c2cc(-c3ccc(NC(=O)c4ccccc4)cc3)c3c(N)ncnc3n2)c1` reads 99%.
Same read-out and setting: the figure for `O=S(=O)(NC1=NCCC1)c1cccc(Nc2nc(C(F)(F)F)nc3ccccc23)c1` is 83%; for `Cc1nc(-c2cccc(NCc3ccccc3)c2)[nH]c1C.Cl` it is 100%; for `c1cncc(-c2cccc(CNc3nccc(Nc4ccc(OCCN5CCOCC5)cc4)n3)c2)c1` it is 93%.
Same read-out and setting: the figure for `COc1cccc(CNC(=O)NC2CCN(c3ccnc(Nc4ccc(F)cc4)n3)C2)c1` (stereo not given) is 94%; for `O=C(Nc1cccc(-c2nc3ccccc3[nH]2)c1)c1cccc(NC(=O)c2ccco2)c1` it is 91%.
With `Cc1ccc(C)c(NC(=O)NC2CCN(c3ccnc(Nc4ccc(F)cc4)n3)C2)c1` (stereo not given), the Inhibition was 100%.
On the same count and under the same terms, the result for `COc1ccc(CSC2CCCCC23NC(=S)NC3=S)cc1` (stereo not given) reads 97%; that for `Cc1cc(N[C@@H](CC(C)C)C(=O)NCCc2ccccc2)nc(NCC2CCCCC2)n1.O=C(O)C(F)(F)F`, 97%.
Same read-out and setting: the figure for `COc1ccccc1C1CCN(C2CCC(NC(=O)c3cc(-c4ccc(Cl)cc4)cs3)CC2)CC1` (stereo not given) is 100%.

A further experiment has as its system Plasmodium falciparum. Kind of experiment: GSK_TCMDC: Inhibition of Plasmodium falciparum Dd2 in whole red blood cells, using parasite LDH activity as an index of growth. Test compounds present at 2uM. Type of experiment: functional.
Compound `COc1ccc(NC(=O)Nc2nc3ccccc3s2)cc1N1CCN(C)CC1` showed an Inhibition of 22%.
The same measure, in the same setting: the result for `CCOc1c(CNCCCNc2nc3ccccc3[nH]2)cc(I)cc1OC.Cl` reads 4%.
Same read-out and setting: the result for `Oc1ccc2ncnc(Nc3ccc(OCc4cccc(F)c4)c(Cl)c3)c2c1` reads 30%.
Still for that read-out and setting: the result for `CC(C)COc1ccc(Cl)cc1Cc1ccc(-c2nc3ccc(Br)cc3[nH]2)o1.Cl` reads 75%.
`COc1cc(C(=O)N2CCOC(CCN3CCC4c5ccccc5CC43)(c3ccc(Cl)c(Cl)c3)C2)cc(OC)c1OC` (stereo not given): the Inhibition stood at 82%.
On the same count and under the same terms, the figure for `CCOc1ccccc1CNc1nccc(NCCc2cn(C)c3ccccc23)n1` is 62%.
On to `CCCn1cnc2cc(C(=O)Nc3ccc(-c4cccc(CN(C)C)c4)cc3)ccc2c1=O`, for which the Inhibition is 6%.
`N#Cc1ccc(N/C(=N\c2ccccc2Cl)NC2CCN(Cc3ccccc3)CC2)c(O)c1`: the Inhibition amounted to 97%.
Same read-out and setting: the result for `COC(=O)c1cccc(CNCc2cccc(-c3ccc(-c4nc5ccccc5[nH]4)cc3)c2)c1.O=C(O)C(F)(F)F` reads 51%.
Still for that read-out and setting: the result for `CN(C)CCCn1c(N)c(-c2nc3ccccc3[nH]2)c2nc(C#N)c(C#N)nc21` reads 100%; that for `COc1ccccc1C1CCN(C2CCC(NC(=O)c3cc4ccccc4[nH]3)CC2)CC1` (stereo not given), 7%.
Same read-out and setting: the figure for `CC(=O)c1nccc(C)c1N` is 0%.
Compound `CCn1c(-c2nonc2N)nc2c(-c3cccc(NC(=O)Nc4cccc(OC)c4)c3)ncc(OCCCN)c21.O=C(O)C(F)(F)F` had an Inhibition of 69%.
On the same count and under the same terms, the figure for `Cc1cc(NC(=O)Nc2ccc(Oc3ccccc3)cc2)c2ccccc2n1` is 28%.
The same measure, in the same setting: the result for `CCOC(=O)CNC(=O)N(CCN(Cc1ccccc1)C(=O)NCC(=O)OCC)Cc1ccccc1` reads 0%; that for `O=[N+]([O-])c1ccc(C2=NN(S(=O)(=O)c3c(Cl)cc(Cl)cc3Cl)CCCC2)cc1`, 98%; that for `Cc1cccc2nc(-c3ccc(-c4ccc(CNCCCN5CCCC5=O)cc4)cc3)[nH]c12.O=C(O)C(F)(F)F`, 47%.
The same measure, in the same setting: the result for `O=C(Nc1cccc(F)c1)NC1CCN(CCCCCNC(=O)C2CC2c2ccc(Cl)c(Cl)c2)CC1` (stereo not given) reads 12%.
Consider `C=CCN1C(=O)c2[nH]nc(-c3cc(C)c(C)cc3O)c2C1c1cccc(Br)c1` (stereo not given), for which the Inhibition amounted to 82%.
Same read-out and setting: the figure for `COc1cccc(Nc2nccc(NCC(O)c3ccc(C(F)(F)F)cc3)n2)c1` (stereo not given) is 28%; for `Cl.N#Cc1ccc2c(c1)CCN(CCC1CCC(NC(=O)c3ccc(-c4ccccn4)s3)CC1)CC2` (stereo not given) it is 9%.
Still for that read-out and setting: the result for `CCCC(CNCc1cccc(OC(F)(F)F)c1)CNc1cc(=O)c2ccccc2[nH]1` (stereo not given) reads 95%; that for `Cn1nccc1C(=O)NCCNCc1ccc(-c2cccc(-c3nc4cc(F)ccc4[nH]3)c2)cc1.O=C(O)C(F)(F)F`, 98%; that for `Cc1cc(NCCc2ccccc2)nc(NC(=N)Nc2cccc(F)c2)n1`, 0%.
`COc1ccc(NC(=O)[C@H](C)Nc2cc(C)nc(NCC3CCCCC3)n2)cc1.O=C(O)C(F)(F)F` came in with an Inhibition of 13%.
The same measure, in the same setting: the figure for `CCCN(CCC)C(=O)c1cc(C(=O)N[C@@H](Cc2ccccc2)[C@H](O)CNCc2cccc(OC)c2)cc(N2CCCCS2(=O)=O)c1` is 99%; for `N=C(Nc1cccc(Cc2ccccc2)n1)Nc1ncccn1` it is 34%; for `COc1ccc2nccc([C@@H](O)CN3CCC(NCc4cc5c(Cl)cccc5[nH]4)CC3)c2c1.O=C(O)C(=O)O` it is 74%.
On the same count and under the same terms, the result for `Cl.OCCNc1nc(Nc2ccccc2)nc2ccccc12` reads 61%; that for `CCCNCc1ccc(-c2ccc(CN(Cc3ccc4c(c3)OCO4)C(=O)Cc3cccnc3)cc2)nc1.O=C(O)C(F)(F)F`, 53%; that for `COc1cccc(-c2cc(-c3ccc(NC(=O)c4ccccc4)cc3)c3c(N)ncnc3n2)c1`, 98%.
Turning to `O=S(=O)(NC1=NCCC1)c1cccc(Nc2nc(C(F)(F)F)nc3ccccc23)c1`, the Inhibition was found to be 8%.
The same measure, in the same setting: the figure for `Cc1nc(-c2cccc(NCc3ccccc3)c2)[nH]c1C.Cl` is 48%; for `c1cncc(-c2cccc(CNc3nccc(Nc4ccc(OCCN5CCOCC5)cc4)n3)c2)c1` it is 27%.
Still for that read-out and setting: the figure for `COc1cccc(CNC(=O)NC2CCN(c3ccnc(Nc4ccc(F)cc4)n3)C2)c1` (stereo not given) is 64%.
Same read-out and setting: the figure for `O=C(Nc1cccc(-c2nc3ccccc3[nH]2)c1)c1cccc(NC(=O)c2ccco2)c1` is 45%; for `Cc1ccc(C)c(NC(=O)NC2CCN(c3ccnc(Nc4ccc(F)cc4)n3)C2)c1` (stereo not given) it is 74%.
Regarding `COc1ccc(CSC2CCCCC23NC(=S)NC3=S)cc1` (stereo not given), the Inhibition came to 0%.
The same measure, in the same setting: the result for `Cc1cc(N[C@@H](CC(C)C)C(=O)NCCc2ccccc2)nc(NCC2CCCCC2)n1.O=C(O)C(F)(F)F` reads 65%; that for `COc1ccccc1C1CCN(C2CCC(NC(=O)c3cc(-c4ccc(Cl)cc4)cs3)CC2)CC1` (stereo not given), 100%.
